PubChem BioAssay AID540364 (The Scripps Research Institute Molecular Screening Center, 2011)
The campaign covered roughly 360,000 compounds. About 2,000 (0.56%) were called active. The full list was thinned out, with actives kept by preference. Unmarked numbers belong to inactive results.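 Rule for the calls: active = activation above the average of all compounds screened plus 3 SD, cutoff fixed separately per campaign (cut at about 7.5% in these data); inactive = the rest.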

assay: FXN promoter activators, primary screen, cell-based, luciferase luminescence, HEK293 lucGAA850 (AID 540364); details: HEK293 lucGAA850 FXN promoter luciferase reporter, 24 h; at 6 µM; active compounds read high; percent of 10 µM SAHA response;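 note: 0% = DMSO wells and 100% = 10 µM SAHA wells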

Row | Compound | activation
1 | COCCn1c(=NC(=O)c2ccccc2[N+](=O)[O-])sc2cc(S(C)(=O)=O)ccc21 | 8.06% (active)
2 | COC(=O)c1ccc(NC(=O)CSc2nc(N)c(NC(=O)c3ccc(Br)o3)c(=O)[nH]2)cc1 | 1.31%
3 | CCOC(=O)C1CCN(c2ncnc3c2c(-c2ccccc2)cn3-c2ccc(C)cc2)CC1 | 0.35%
4 | O=C(NC1CCCC1)c1cc(-c2ccccc2)on1 | 8.61% (active)
5 | CCOCCOCCC(C(=O)O)P(=O)(c1ccccc1)c1ccccc1 (configuration not stated) | -1.43%
6 | O=C(NCc1ccco1)/C(=C/c1ccco1)NC(=O)c1ccccc1 | 1.61%
7 | CCCCOC(=O)CNc1nnc(SCC(=O)OCC)[nH]c1=O | 4.67%
8 | COC(=O)c1ccc(NC(=O)C23CC4CC(C2)CC(n2cnc(Cl)n2)(C4)C3)cc1 | 2.12%
9 | COc1ccc(C)cc1NC(=O)CSc1nc(SC)ns1 | -0.57%
10 | COc1ccc(/C=C/C(=O)Nc2ccc(C)cc2)cc1S(=O)(=O)N1CCOCC1 | -0.63%
11 | CCCNC(=O)C1(C)CCCN(Cc2c(C)nn(-c3ccccc3)c2C)C1 (configuration not stated) | 0.72%
12 | COCCC(=O)Nc1ccc2c(c1)CN(C(=O)CCOC)CC2 | 0.49%
13 | O=C1N=C(N2CCCC2)S/C1=C\c1cccc(Br)c1 | 8.18% (active)
14 | Cc1ccc(-n2c(C)cc(/C=C(\C#N)C(=O)NCC3CCCO3)c2C)cc1 (configuration not stated) | 8.72% (active)
15 | Cc1cccc(-n2c(Cc3cc(=O)[nH]c(=O)[nH]3)nnc2SCC(=O)Nc2cccc(C(F)(F)F)c2)c1 | 0.62%
16 | Cc1ccc(C)c(NC(=O)c2ccc3nccnc3c2)c1 | -0.14%
17 | CC(=O)Nc1cc(-c2ccccc2N(C)C)cn2c(-c3ccc(F)c(Cl)c3)cnc12 | 1.24%
18 | O=C(N/N=C/C=C/c1ccco1)c1cccs1 | 11.9% (active)
19 | COc1ccc(-c2nnc(NC(=O)CS(=O)(=O)c3ccc(Cl)cc3)o2)c(OC)c1 | 2.95%
20 | CCc1ccc(N(C(=O)c2csnn2)C(C(=O)NC2CCCCC2)c2ccncc2)cc1 (configuration not stated) | 8.57% (active)
21 | COc1cccc(Nc2nc(N)c([N+](=O)[O-])c(NCc3ccco3)n2)c1 | 12.7% (active)
22 | Cn1c(=NC(=O)c2ccc3c(c2)OCCO3)sc2cc(S(C)(=O)=O)ccc21 | -0.86%
23 | COc1ccccc1N1CCN(C(=O)c2cc(-c3ccc(Br)cc3)on2)CC1 | 17.8% (active)

Row | Compound | activation
24 | Cc1cccc(N2C(=O)N3[C@H](c4ccc(F)cc4)[C@@H]4C(=O)N(C5CCCCC5)C(=O)[C@@H]4[C@]3(Cc3ccccc3)C2=O)c1 | 5.49%
25 | Cc1nnc(SCCCn2c(N3CCCCC3)nc3c2c(=O)[nH]c(=O)n3C)s1 | 3.13%
26 | Fc1ccc(CNc2nc3ccccc3n3nnnc23)cc1 | 4.29%
27 | CN(C)CCNC(=O)c1cccc(-c2cnc3c(NC=O)cc(-c4cccc(C(F)(F)F)c4)cn23)c1 | -0.71%
28 | Cc1cc(=O)oc2c3c(cc(OCC(=O)NCC(O)c4ccccc4)c12)OC(C)(C)CC3 (configuration not stated) | 1.51%
29 | COc1ccc(Cl)cc1NC(=O)CN(C)C(=O)CCCc1c[nH]c2ccccc12 | 9.56% (active)
30 | COc1ccc(CN2[C@@H](CC(=O)O)c3cc(F)ccc3S2(=O)=O)cc1 | 1.09%
31 | COc1ccc(C#Cc2c(-c3ccc(OC)cc3)oc3ccc(-c4ccc5c(c4)OCO5)cc23)cc1 | 0.99%
32 | O=C(COC(=O)COc1cccc(F)c1)NCC1CCCCC1 | 2.16%
33 | CN(C(=O)c1cc2c(=O)n3ccccc3nc2s1)C1CCCCC1 | 8.38% (active)
34 | COc1ccc(NC(=S)SC)cc1OC | 0.31%
35 | O=C(Cc1ccc(-n2c(=O)c3sccc3n(Cc3ccc(F)cc3)c2=O)cc1)NCc1ccco1 | -1.57%
36 | CCOC(=O)c1ccc(N=C2SC(C(=O)NC)CC(=O)N2CCc2ccccc2)cc1 (configuration not stated) | 0.94%
37 | Cc1ccccc1N1CC(c2nc3ccccc3[nH]2)CC1=O (configuration not stated) | -3.78%
38 | COc1ccc(CN2CCCC(C(=O)c3ccc(Cl)cc3)C2)cc1Cn1cncn1 (configuration not stated) | 1.04%
39 | O=c1oc2ccccc2cc1-c1csc(Nc2ccc(O)cc2)n1 | 22.5% (active)
40 | O=C1CS(=O)CN1c1ccc(Oc2ccccc2)cc1 (configuration not stated) | 0.15%
41 | COc1cc(NC(=S)NCCSc2ccc(C)cc2)cc(OC)c1 | 0.45%
42 | O=C(NC(CC(=O)N1CCN(c2ccccc2)CC1)c1ccccc1)c1ccccc1Cl (configuration not stated) | -0.04%
43 | NC(=O)c1ccsc1NC(=O)COC(=O)COc1ccc(C=O)cc1 | 1.47%
44 | CNC(=O)c1cccc2nc3ccccc3nc12 | 3.97%
45 | COc1ccc(Cl)cc1NC(=O)CN(C)C(=O)c1cc2ccccc2cc1OC | 0.89%
46 | CN(C)c1ccc(NC(=S)N(CCc2ccccc2)C2CC(=O)N(c3c(Cl)cccc3Cl)C2=O)cc1 (configuration not stated) | 0.24%

Row | Compound | activation
47 | CCN1CCN(c2nc(Nc3cccc(F)c3)nc(N)c2[N+](=O)[O-])CC1 | 3.12%
48 | c1ccc2c(c1)OCC(c1nn3cnnc3s1)O2 (configuration not stated) | 3.93%
49 | CCc1nnc(NC(=O)CSc2nnc(COc3ccc(C#N)cc3)n2-c2ccccc2)s1 | 0.66%
50 | CN(C(=O)c1cccc(NC(=O)Cc2ccc(NC(=O)C3CCCN(C(=O)C4CC4)C3)cc2)c1)C1CC1 (configuration not stated) | 0.38%
51 | CC1CN(Cc2ccco2)C(=S)N(c2ccccc2)C1=O (configuration not stated) | 2.7%
52 | CC(C)(C)c1ccc(C(=O)NNC(=O)Cc2ccccc2)cc1 | 3.03%
53 | CC(=O)N1c2ccc(S(=O)(=O)N3CCC(C(=O)NC4CCCC(C)C4C)CC3)cc2CC1C (configuration not stated) | 1.08%
54 | CC(=O)c1ccc(-c2cnc3c(NC=O)cc(-c4cccc(NS(C)(=O)=O)c4)cn23)cc1 | -2.27%
55 | CCOC(=O)C1CCN(C(=O)c2ccc3c(=O)n4nc(Nc5ccccc5CC)sc4nc3c2)CC1 | 0.72%
56 | O=C(Nc1nccs1)C1CCCN1S(=O)(=O)c1cccc2cccnc12 (configuration not stated) | -0.14%
57 | Cc1ccc(-c2ccc(CN3C(C(C)C)C(=O)N(Cc4cn(CCC5OCCO5)nn4)CCS3(=O)=O)cc2)cc1 (configuration not stated) | -0.96%
58 | Cc1ccc(CN(C(=O)c2sc3ccccc3c2Cl)C2CCS(=O)(=O)C2)cc1 (configuration not stated) | 1.1%
59 | COc1ccc(C(CNC(=O)c2cc3c(s2)CCCC3)N2CCOCC2)cc1 (configuration not stated) | 1.32%
60 | CN(C)C(=S)N=c1ssc(=S)n1Cc1ccco1 | 16.1% (active)
61 | COc1ccc2[nH]c(=O)c(CN(Cc3nnnn3CCc3ccccc3)CC3CCCO3)cc2c1 (configuration not stated) | 7.67% (active)
62 | CC(C)(C)c1ccc(C(=O)NCc2ccco2)cc1 | 8.75% (active)
63 | CCCCNC(=O)N(O)C1N(/N=C/c2ccc(N(C)C)cc2)C(=S)SC1(C)C (configuration not stated) | 1.55%
64 | O=C1COc2ccc(C(=O)COC(=O)c3cccnc3Cl)cc2N1 | 1.97%
65 | CS(=O)(=O)c1ccc2nnn(OCC(=O)Nc3cccc(C#N)c3)c2c1 | -0.17%
66 | O=C(NC1CCCCC1)c1cc(C2CC2)on1 | 2.15%
67 | CCCS(=O)(=O)N1CCC(C(=O)NCCCN(C)Cc2ccccc2)CC1 | -0.04%
68 | COc1ccc(CN2C(=O)CN=C2Nc2ccc(C)cc2C)cc1 | 2.67%
69 | O=C(CSc1nc2[nH]c(=O)[nH]c(=O)c2s1)Nc1cccc(F)c1 | -0.65%

Row | Compound | activation
70 | O=C(Nc1nnc(S(=O)(=O)N2CCCCCC2)s1)c1cccc(Br)c1 | 11% (active)
71 | Fc1ccccc1/C=N/Nc1cc(N2CCCCC2)ncn1 | 8.75% (active)
72 | CCOC(=O)c1c(C)oc2cc(Br)c(OCC(N)=O)cc12 | -1.34%
73 | CCC(c1nnnn1Cc1ccccc1)N(Cc1cc2cc(OC)ccc2[nH]c1=O)CC1CCCO1 (configuration not stated) | 5.86%
74 | Cc1cc(C(=O)N2CCN(c3ccccn3)CC2)c(C)o1 | 1.36%
75 | CCCCc1ccc(NC(=S)N2CCCC(CO)C2)cc1 (configuration not stated) | 9.18% (active)
76 | CC(C)c1ccc(S(=O)(=O)N2CCC3(CC2)OCCO3)cc1 | -0.76%
77 | C[C@H]1CN([C@@H](C)CO)C(=O)CCCn2cc(nn2)CO[C@@H]1CN(C)S(=O)(=O)c1ccc(-c2ccccc2)cc1 | -1.7%
78 | CC1=C(C(=O)N2CCOCC2)CC(CC(=O)NCc2cccc3ccccc23)C(=O)N1CCC1=CCCCC1 (configuration not stated) | -1.16%
79 | Cc1nc(-c2ccc(F)cc2)c(CC(=O)N2CCN(S(=O)(=O)c3ccc(F)cc3)CC2)s1 | 1.58%
80 | COc1ccc(-n2nc(C(=O)NCC(=O)Nc3cccc(C)n3)c3ccccc3c2=O)cc1 | -0.56%
81 | COc1ccccc1CNC(=O)C1Cc2ccccc2C(=O)O1 (configuration not stated) | -0.56%
82 | Cc1ccc(S(=O)(=O)N(C)C)cc1NC(=O)C(C)OC(=O)c1ccc2ccccc2n1 (configuration not stated) | 0.74%
83 | O=C(CN1C(=O)NC2(CCCC2)C1=O)NCC1CCCO1 (configuration not stated) | 0.59%
84 | COc1ccc(CNC(=O)[C@@H]2CC=C[C@@H]3CCN(C4CC4)C(=O)[C@@H]32)cc1 | -0.64%
85 | CCc1c(N=O)c(-c2ccccc2)n(O)[n+]1[O-] | 3.14%
86 | COc1cccc(-n2cc3c(c2-c2ccccc2)c(=O)n(C)c(=O)n3C)c1 | 1.09%
87 | CN(CC(=O)NCc1cccnc1)S(=O)(=O)c1cc(Cl)ccc1Cl | -2.15%
88 | COC(=O)CN(C(=S)Nc1ccc(Cl)cc1)C1CC(=O)N(c2ccc(OC)cc2)C1=O (configuration not stated) | 1.91%
89 | Cc1nnc(Sc2nc3c(c(=O)[nH]c(=O)n3C)n2Cc2ccccc2)s1 | 21.3% (active)
90 | COc1cc(OC)cc(-c2c(-c3cccs3)c3cc(-c4ccc(OC)cc4F)ccc3n2C)c1 | 0.9%
91 | N#Cc1ccc(CSc2ncccn2)cc1 | 2.06%
92 | COc1cc(Cn2c3ccc(NC(=O)CC(C)c4ccccc4)cc3c(=O)n2C)ccc1F (configuration not stated) | -0.13%
